This note sets out measurements from ChEMBL document CHEMBL3988442, “University of Dundee, Small-Polar-MMV Screening Library” (2021).

The campaign covered roughly 48,000 compounds. About 13,000 (27%) showed an effect of 50% or more. The list shows a part of the results.

The subject of the test is Wolbachia pipientis. The experiment in a line: Anti-Wolbachia Cell-Based Screen. More on the design: scale not given: in the data most compounds retested in dose-response had high values. As to conditions: 5 µM. The format is functional.
Consider `CCc1ccccc1C(=O)N1C[C@@H](CN2CCOCC2)[C@@H](CO)C1`, for which the “Percent Effect” value is -4.214%. For `Cn1cc(CN2CCO[C@H]3C(Cn4cccn4)CC[C@@H]32)cn1` (stereo partly drawn) the value was 5.846%; for `COCCn1cc(C(=O)N2CCCC2c2cc(C)no2)ccc1=O` (stereo not drawn), -14.99%; for `Cn1cc(CN2C[C@@H]3COC[C@]3(C(=O)NCc3cccs3)C2)cn1`, 98.41%. To `Cc1cccc(NC(=O)Cc2cnc3n(C)c(=O)[nH]c(=O)n23)c1` belongs 101.4%.

As to `CNS(=O)(=O)c1cccc(C(=O)N(C)Cc2ccsc2)c1`, the “Percent Effect” value was 124.1%. To `O=C(c1ccccn1)N1C[C@@H]2CC[C@H](C1)N(C(=O)CCN1CCCC1)C2` belongs -10.03%; to `COc1ncccc1NC(=O)N(C1CC1)C(C)C(C)C` (stereo not drawn), 116%; to `Cc1cccc(CN2C[C@@H](CN3CCCN(C)CC3)C[C@H](CO)C2)n1`, -14.48%. For `O=C1NCCCCC1Sc1nnc(C2CC2)n1C1CC1` (stereo not drawn) the value was -22.11%; for `CC(CNC(=O)c1cc(Cn2cnc3ccccc32)[nH]n1)N1CCCC1` (stereo not drawn), 2.077%.

`COCCN(Cc1ccco1)Cc1nc(-c2ccc(C)c(F)c2)no1`: the “Percent Effect” value was -0.2442%. For `Cc1ccccc1N1CCCN(C(=O)c2nn(C)cc2Cl)CC1`, the “Percent Effect” value is recorded as 7.51%. To `CS(=O)(=O)N1CCCCCC1C1CCN(c2ncccn2)CC1` (stereo not drawn) belongs -4.856%; to `OCC1(CC2CCCCO2)CCN(c2cnc3ccccc3n2)CC1` (stereo not drawn), -13.06%; to `CC1CCN(C(=O)c2cccc3ncccc23)CC1`, -1.834%. With `CC(C)(C)NC(=O)N1CCN2C(=O)OCC2C1` (stereo not drawn), the “Percent Effect” value amounted to -12.64%. Consider `Cc1cc(C(=O)NC2CCCOc3cc(Cl)ccc32)n(C)n1` (stereo not drawn), for which the “Percent Effect” value is 104.1%. To `CS(=O)(=O)NCCc1cccc2cccnc12` belongs -14.96%. On to `Cc1nc2c(c(N3C[C@@H](C)[C@@](C)(O)C3)n1)CCC2`, for which the “Percent Effect” value turned out to be 13.84%. To `CCC(=O)N1CCCC(c2nc(N(C)C)ncc2-c2ccc(F)cc2)C1` (stereo not drawn) belongs 103.1%; to `CC(C(=O)N1CCc2ccccc2C1)N(C)Cc1cscn1` (stereo not drawn), -9.272%; to `O=C1CC(N(C(=O)COc2ccc(F)cc2F)C2CC2)C(=O)N1` (stereo not drawn), 87.23%. On to `CC(C(=O)Nc1ccnn1C(C)C)N1CCN(Cc2ccon2)CC1` (stereo not drawn), for which the “Percent Effect” value is recorded as 9.174%. In the case of `CCc1csc(C2CCCN(C(=O)c3ccc(OC)nn3)C2)n1` (stereo not drawn), the “Percent Effect” value turned out to be 3.799%.

For the compound `Cc1ccc(N2CCCC(N(C)Cc3ccccn3)C2)nn1` (stereo not drawn), the “Percent Effect” value is recorded as 1.725%. For `CC(C)N(Cc1ccccn1)C(=O)CN(C)C(=O)c1cccs1` the value was 109.7%. To `O=C(c1cncs1)N1CCOCC(Cc2ccccn2)C1` (stereo not drawn) belongs 121.8%; to `COC(=O)c1cccc(S(=O)(=O)Nc2ncc(C)s2)c1`, -16.51%; to `Cc1ccc(CN2CCN(c3ncnc4[nH]cnc34)CC2CCO)cc1` (stereo not drawn), -6.275%. To `COc1ccnc(N2CCN(C(=O)Cc3ccc(C#N)cc3)CC2)n1` belongs 1.226%; to `COc1cccc(CN(C)Cc2ccccc2C#N)c1OC`, -9.098%.

Regarding `CC(C)NC(=O)CN(C)CC(=O)/N=c1/cc[nH]n1C(C)C1CC1` (stereo not drawn), the “Percent Effect” value is given as -11.27%. Turning to `CCN1CC[C@@]2(C(=O)N3CCOCC3)CCN(C(=O)CC(C)C)CC[C@@H]12.O=C(O)C(F)(F)F`, the “Percent Effect” value is listed as -11.51%. To `COCCC1(C(=O)O)CCCN(c2cc(C)c3ccccc3n2)C1` (stereo not drawn) belongs -9.375%; to `CCOc1ccc2[nH]c(=O)c(CN3CCC(O)CC3)cc2c1`, -5.024%; to `CC(=O)N1CCOCC2(CCN(Cc3ccc(C)s3)CC2)C1.O=C(O)C(F)(F)F`, -6.944%. As to `Cc1cccc(-c2nc(C)nn2CC(=O)N(C)C2CC2)c1`, the “Percent Effect” value is reported as -1.032%. To `CCc1nc(CN2CCCN(Cc3cnn(C)c3)CC2)no1` belongs -7.215%; to `CN(Cc1ccco1)Cc1cnc2n1CCN(c1ncccn1)CC2.O=C(O)C(F)(F)F`, 6.885%. As for `Cc1nn(C)c(C)c1S(=O)(=O)NCCn1ccc(-c2cccs2)n1`, the “Percent Effect” value is reported as -20.8%.

For the compound `COc1cccc(CCC(=O)N2CCN(Cc3noc(C)n3)CC2)c1`, the “Percent Effect” value is -5.031%. For `CC(CCc1ccccc1)NC(=O)CNCCCN(C)C.O=C(O)C(=O)O` (stereo not drawn) the value was -3.27%. For `NC(=O)C1CCCN1CCCc1ccc(Cl)cc1` (stereo not drawn) the value was -0.6682%; for `Cc1ncsc1CN(C)C(=O)CC1CCOc2ccccc21` (stereo not drawn), 5.103%. Consider `Cc1occc1C(=O)N1CCC2(CCCN(c3ncc(F)cn3)C2)C1.O=C(O)C(F)(F)F` (stereo not drawn), for which the “Percent Effect” value is reported as 116.2%.

As for `Cc1cc(NC(=O)CN2CCc3nn(C)c(=O)cc3C2)no1`, the “Percent Effect” value is reported as -3.841%.

As to `O=S(=O)(NCCCn1ccc2ccccc21)N1CCCCC1`, the “Percent Effect” value is on record as -18.64%. To `CC1CCN(C(=O)CSCc2noc(C(C)C)n2)CC1` belongs -0.6667%; to `Cc1ccc(F)c2c1CCCN2C(=O)c1cn(CC(=O)N(C)C)nn1`, 122.6%. Regarding `Cc1cc(C2CCCN(CCCS(C)(=O)=O)C2)n[nH]1` (stereo not drawn), the “Percent Effect” value stood at 81.87%. For the compound `CC(=O)c1cc(CN2C[C@H]3CC[C@@H]2CN(Cc2c(C)noc2C)C3)cs1`, the “Percent Effect” value is 0.576%. For `O=C(c1c[nH]c2ncccc12)N(Cc1ccco1)C1CCCC1` the value was 4.323%. For `CCS(=O)(=O)N(C)c1ccc(C(=O)N2CCCC(C)C2)cc1` (stereo not drawn) the value was -1.245%.

With `O=C(c1ccc2c(c1)[nH]c(=O)n2C1CCCC1)N1CC(O)C1`, the “Percent Effect” value is on record as -1.674%. To `COc1cc(CCC(=O)N2CCC(c3cc4ncccc4[nH]3)CC2)on1` belongs 86.08%.

`CN(CCCc1cnn(C)c1)C(=O)C1CCCN(C2CCCC2)C1` (stereo not drawn): the “Percent Effect” value was -4.141%.

As to `Cc1nc(C)n(CC2CCCN(CCOc3cccc(C#N)c3)C2)n1` (stereo not drawn), the “Percent Effect” value was -2.683%. For the compound `Cc1cc(NCCNc2ncccc2C)n2nc(C)cc2n1`, the “Percent Effect” value is on record as 109.3%.

With `Cc1nnc(NCc2ccc(Br)cc2)o1`, the “Percent Effect” value was -15.89%. `CC(C)NC(=O)NC(C)c1ccc(-c2ccncc2)cc1` (stereo not drawn): the “Percent Effect” value is -5.821%. To `COCCC1(CNC(=O)NCC2CCCS2)CCCC1` (stereo not drawn) belongs -6.803%; to `CCn1nnc(NCc2ccccc2OCc2ccc(Cl)cc2)n1`, 122%. For `COCC(O)CN1CC(C)(C)CN(C(=O)CCc2ccccc2)CC1=O` (stereo not drawn) the value was 110.7%; for `CCC[C@H]1CN(Cc2cc(C)no2)C[C@@H]1NC(=O)C1(COC)CCC1`, -6.466%; for `Cn1cnnc1C1CCN(c2cncc(-n3cccn3)n2)CC1`, 0.9995%. For `O=C(C1CCOCC1)N1C[C@@H]2OCCN(CCN3CCCC3)[C@@H]2C1`, the “Percent Effect” value is reported as -5.298%. `CCO[C@H]1CC[C@H]2[C@H]1OCCN2C(=O)c1nn(C)c2ccccc12`: the “Percent Effect” value was determined as 108.7%. For `CCOCCn1nc(C)cc1C(=O)N1CC(C)(C)[C@@](C)(O)C1` the value was -27.83%; for `O=C(CCn1ccc(=O)[nH]c1=O)N1CCC(OCc2cccnc2)CC1`, 17.72%; for `CCCSCC(=O)N1CCCC(c2nccn2Cc2ccncc2)C1` (stereo not drawn), 15.91%. To `Cc1nc(-c2ccccc2)n(CC(=O)NCC(C)C)n1` belongs -0.5584%; to `O=C(Nc1cc(C(F)(F)F)c[nH]c1=O)C1CCCO1` (stereo not drawn), 93.32%; to `CCS(=O)(=O)N1CCC2(CN(c3cccc(F)c3)C(=O)CN2C)C1.O=C(O)C(F)(F)F` (stereo not drawn), 7.629%. For `COCCC1CCCCN1C(=O)c1coc(COc2ccccc2F)n1` (stereo not drawn), the “Percent Effect” value came out at 108.5%. To `CCN(C)c1ccc(CNS(=O)(=O)CC2CCCO2)cc1F` (stereo not drawn) belongs -7.103%; to `CC(=O)N1CCC(Nc2cccc(OC(F)F)c2C)CC1`, -10.39%; to `CCc1nsc(N2CCN(CC(=O)Nc3c(C)n[nH]c3C)CC2)n1`, -25.55%. To `NC(=O)c1c(NC(=O)C2CCCO2)sc2c1CCc1ccccc1-2` (stereo not drawn) belongs 117%; to `COc1c(CNC2CCN(C(C)(C)C)CC2)c(C(C)C)nn1C`, 2.143%; to `CS(=O)(=O)N[C@@H]1CCN(Cc2cccnc2)[C@H]1Cc1cccnc1`, 0.03565%. For `Cc1cc(C)cc(-c2ccc(CC3(C(=O)O)CCOCC3)cc2)c1` the value was 0.9737%; for `CC(C)NC(=O)c1n[nH]c(-n2cnnc2)n1`, -2.794%. For the compound `CC(C)=CCC1(C(=O)O)CCCN(c2ccnc(C)n2)C1` (stereo not drawn), the “Percent Effect” value turned out to be -9.118%. To `CNc1cc(C)nc(-c2cc(NC3CCNCC3)nc3[nH]ccc23)n1` belongs 81.74%.

With `Cc1ncc2c(n1)CN(Cc1nc3c(F)cccc3[nH]1)CC2`, the “Percent Effect” value is -1.881%.

`CNC(=O)CC1CCN(C(=O)Nc2ccc(-c3cc[nH]n3)cc2)CC1`: the “Percent Effect” value is reported as 6.092%. To `CN(C)CCn1ccnc1C1CCCN(c2nccc3ccccc23)C1` (stereo not drawn) belongs -1.132%.

Regarding `CNC(=O)c1cccc(C2CNCCN2C)c1` (stereo not drawn), the “Percent Effect” value was -21.17%.

For `Cc1nccc(NCc2cncc3c2CCN(S(C)(=O)=O)C3)n1.Cl`, the “Percent Effect” value worked out at 65.34%. To `CC(C)COCCC(=O)NCCC(=O)N1CCN(c2ccccn2)CC1` belongs 140.4%; to `CS(=O)(=O)NCCC(=O)NCc1cccnc1-n1cnc2ccccc21`, 11.61%; to `NC(=O)c1cc(-n2cc(-c3cccc(C(=O)O)c3)cn2)cs1`, -1.419%. For `O=C(NCC1CCOC1)c1ccc(OCC(F)(F)F)nc1` (stereo not drawn) the value was -6.921%; for `Cc1cccc(N2N=C(C(=O)NC(C)CCc3ccco3)CCC2=O)c1` (stereo not drawn), 5.008%; for `c1cnc(-c2nc(CN3CCC(c4ccn[nH]4)CC3)cs2)nc1`, -2.472%.

As to `Cc1c[nH]nc1C1CN(c2cnccn2)CCO1` (stereo not drawn), the “Percent Effect” value is given as 155.2%.

`CNC(=O)Cn1nnc(-c2cc3ccccc3o2)n1`: the “Percent Effect” value is listed as -5.513%.
